The text below walks through data of PubChem BioAssay.

Values without a mark were called inactive. Activity calls are given as the source filed them.

The nature of this experiment: MM1S myeloma cell viability, profiling panel, resazurin fluorescence, basal, 24 h, PK04 Diversity Set (AID 1174).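 Also: MM1S multiple myeloma cell line; test concentration not given here.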 The settings on record: higher = more signal, called active from +8 up or from −8 down. Background: Alamar Blue is a resazurin reagent that responds to reducing activity.
With `COc1cc2c(cc1O)C(C1CC1)N(Cc1cccc(OC(F)(F)F)c1)CC2` (stereo not given), the z-score was -3.32.

As for `C=CC[C@]1(C(=O)N2CCOCC2)COC(c2ccc(OCCCO)cc2)=N1`, the z-score was 0.574.

Turning to `C=CC[C@]1(C(=O)N2CCCCC2)N=C(c2ccc(OCCCO)cc2)O[C@H]1c1ccccc1CN=[N+]=[N-]`, the z-score was -0.398.

As to `COc1ccc(CCNC(=O)[C@@]2(Sc3ccc(C)cc3)CC(=O)N(Cc3ccccc3C(F)(F)F)[C@@H]2c2ccc(CO)cc2I)cc1`, the z-score is -2.05.

Turning to `O=C1N(CCS(=O)(=O)c2ccccc2)c2ccccc2[C@H]2OC(c3ccc(OCCCO)cc3)=N[C@@]12Cc1ccccc1`, the z-score was -2.38.

Consider `CCCCC[C@H]1OC[C@@]23C=C(Br)[C@@H](CC12)[C@@]1(CO1)C3=O` (stereo not given in full), for which the z-score was -0.586.

As for `COC(=O)[C@@]1(Cc2ccc(OC)cc2)[C@H]2c3cc(C(=O)N(C)C)n(Cc4ccc(OC(F)(F)F)cc4)c3C[C@H]2CN1C(=O)c1ccccc1`, the z-score is -6.89.

On to `CCC#CCN(Cc1ccccc1Br)[C@H](/C=C/C1CC1)[C@@H](O)Cc1ccccc1`, for which the z-score is 1.93.

Turning to `CC[C@@H]1O[Si](C(C)C)(C(C)C)c2c1cc(-c1cc(C)c(OC)c(C)c1)nc2-c1ccc(Oc2ccccc2)cc1`, the z-score is 0.722.

In the case of `CCCNC(=O)[C@@]1(C)c2ccccc2C(=O)N(c2ccc(C)cn2)[C@H]1c1ccc(CO)cc1`, the z-score was 0.268.

In the case of `[N-]=[N+]=Nc1ccccc1[C@@H]1OC(c2ccc(OCCCO)cc2)=N[C@]1(Cc1ccccc1)C(=O)N1CCCCC1`, the z-score was -3.26.

For `COc1ccc([Si](C)(C)[C@@H]2[C@@H](CCO)O[C@]3(C(=O)N(Cc4ccccc4)c4ccc(N5C(=O)c6cccc7cccc5c67)cc43)[C@H]2C)cc1`, the z-score is 0.274.

With `COc1cccc(C)c1NC(=O)O[C@H]1[C@H](OC(=O)Nc2ccc3c(c2)OCO3)[C@@H](OC(=O)Nc2ccc3c(c2)OCO3)[C@@H](OC)O[C@@H]1CO`, the z-score is -1.06.

As to `Cc1cc(C)c(C(O)C2C=CC3C(=O)N(c4ccccc4)C(=O)C3N2Nc2ccccc2F)c(C)c1` (stereo not given), the z-score was -0.371.

As for `CCCC1(C(=O)OC)C=C2C(=C(C)C(=O)C2C)CN1` (stereo not given), the z-score was -1.23.

Take `O=C(NCCN1CCOCC1)[C@@H]1c2ccccc2C(=O)N(Cc2ccccc2Cl)[C@H]1c1ccc(CO)cc1`: the z-score was -1.21.

In the case of `C=C(/C(=C/C[C@H](OC(C)=O)c1ccc(CO)o1)c1cnc2ccccc2c1)C(C)C`, the z-score was -0.575.

`CCOC(=O)C[C@H]1[C@H](OC(=O)Cc2ccc3c(c2)OCO3)[C@@H](NC(=O)c2ccc3ccccc3n2)c2cc(OCCCO)ccc2N1C(=O)c1ccc2ccccc2n1`: the z-score was -0.145.

For the molecule `[N-]=[N+]=Nc1ccccc1C[C@]1(C(=O)NCCN2CCOCC2)COC(c2ccc(OCCCO)cc2)=N1`, the z-score is 0.892.

Consider `COc1ccc(CCNC(=O)[C@@H]2c3ccccc3C(=O)N(C3CCCCC3)[C@H]2c2ccc(CO)cc2)cc1`, for which the z-score was -0.298.

`COCCOC(=O)N1C(=O)[C@@]2(c3ccccc31)[C@H](C(=O)NC[C@H](O)c1ccccc1)[C@H]1C(=O)O[C@H](c3ccccc3)[C@H](c3ccccc3)N1[C@@H]2c1ccc(O)cc1`: the z-score was -0.65.

As to `COC(=O)[C@]1(CCS(=O)(=O)c2ccccc2)N=C(c2ccc(OCCCO)cc2)O[C@@H]1c1ccccc1N=[N+]=[N-]`, the z-score is -3.19.

For the molecule `CC(C)C(CO)N1C(=O)[C@@H]2C3C(=O)OCCC/C=C\[C@H]3OC23C=CCN(c2ccc4ccccc4c2)C(=O)[C@@H]13` (stereo not given in full), the z-score was -0.235.

Consider `CN1C2C=C(CCCO)C(C3C(=O)N(C(N)=O)C(=O)C32)C1C1CC1` (stereo not given), for which the z-score was -0.179.

With `NCCCCCNC(=O)[C@@H]1C[C@@H]2C(=O)N[C@@H](CCCCN)C(=O)N2[C@@H]1c1ccc(O)cc1`, the z-score was 0.116.

Regarding `CCCCCC1=C2CNC(C)(C(=O)OC)C=C2C(C)C1=O` (stereo not given), the z-score was -1.59.

Take `COc1ccc(CCNC(=O)[C@@]2(c3ccc([N+](=O)[O-])cc3)CC(=O)N(C3CCCCC3)[C@@H]2c2ccc(CO)cc2)cc1`: the z-score was -0.881.

Consider `COCCOC(=O)N1C(=O)[C@@]2(c3cc(C#CCC(C(=O)OC)C(=O)OC)ccc31)[C@H](c1ccc(OCCO)cc1)N1[C@H](c3ccccc3)[C@H](c3ccccc3)OC(=O)[C@H]1[C@@H]2C(=O)N1CCc2cc(OC)c(OC)cc2C1`, for which the z-score is 0.26.

With `O=C(c1ccccc1)N1C(=O)[C@]2(Cc3ccccc31)N=C(c1ccc(OCCCO)cc1)O[C@@H]2c1ccccc1`, the z-score was -5.95.

On to `COc1ccc([Si](C)(C)[C@@H]2[C@@H](CCO)O[C@]3(C(=O)N(Cc4ccccc4)c4ccc(N5CCOC5=O)cc43)[C@H]2C)cc1`, for which the z-score was -2.51.

For the molecule `O=C1C2C=CC(C(O)c3ccco3)N(Nc3ccccc3F)C2C(=O)N1c1ccccc1` (stereo not given), the z-score was -0.936.

Turning to `CC(C)(C)OC(=O)COc1cccc(C(=O)CCN2CCOCC2)c1`, the z-score is -0.971.

On to `CS(=O)(=O)CCOC(=O)C1=CC(CCCO)=CC(c2ccc(CN3CCCC3)cc2)N(Cc2sc3ccccc3c2Cl)C=C1C(=O)OCCS(C)(=O)=O` (stereo not given), for which the z-score was -0.0646.

For `COC(=O)[C@@]1(Cc2ccc(F)cc2)[C@H]2c3cc(C(=O)N(C)C)n(CCc4ccc(OC)c(Br)c4)c3C[C@H]2CN1C(=O)c1ccccc1`, the z-score was -8.44 (active).

For the molecule `COc1ccc([Si](C)(C)[C@@H]2[C@@H](CC(=O)N3Cc4ccccc4C[C@H]3CO)O[C@]3(C(=O)N(Cc4ccc(N5C(=O)c6cccc7cccc5c67)cc4)c4ccccc43)[C@H]2C)cc1`, the z-score is -0.717.
